Each structure is given as a SMILES string. Results filed as inconclusive are left out. Calls of active or inactive are those of the source. Unless noted, calls come from the whole dose curve; as a rule, active = well fitted curve in the direction sought with a large enough effect in the repeat runs; inconclusive = weak or mixed curves; inactive = no such curve, though single readings can be large; an effect the other way counts as inactive or inconclusive.

Assay [1] in a line: qHTS assay to identify aromatase inhibitors - cell viability counter screen (AID 743084).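 Note: cells stimulated with testosterone during compound exposure; nearly all actives have a fitted effect of over 55% in size.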
Assay [2] deals with Aryl hydrocarbon receptor (Homo sapiens) (UniProt P35869). As to the kind of experiment: qHTS assay to identify small molecule that activate the aryl hydrocarbon receptor (AhR) signaling pathway (AID 743085).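 For activation: HG2L7.5c1 human HepG2 liver cells with stably integrated DRE-driven firefly reporter; series mostly up to about 70 µM.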 Note: nearly all actives have a fitted effect of over 15% in size. Note: potency is the fitted concentration of half-maximal effect. An outline of the steps:
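Luminescence read-out: ONE-Glo reagent, 30 min at room temperature, in HG2L7.5c1 HepG2 reporter cells treated 24 h at 37C. Viability was measured beforehand by CellTiter-Fluor fluorescence after 30 min at 37C.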

Assay [3] in a line: qHTS assay to identify small molecule that activate the aryl hydrocarbon receptor (AhR) signaling pathway - cell viability counter screen (AID 743086).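 Note: HepG2 liver cells carrying the AhR DRE luciferase reporter; series mostly up to about 70 µM; nearly all actives have a fitted effect of over 45% in size.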 An outline of the steps:
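HepG2-AhR-luc (HG2L7.5c1) cells, 4000/well, treated 24 h at 37 C with compound; viability measured as CellTiter-Fluor fluorescence after 30 min in the same wells as the luciferase read.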
(In general: In qHTS, concentration-response curves come from the screen itself.)

The target of assay [4] is Peroxisome proliferator-activated receptor gamma (Homo sapiens) (UniProt P37231). As to the kind of experiment: qHTS assay to identify small molecule agonists of the peroxisome proliferator-activated receptor gamma (PPARg) signaling pathway (AID 743094; active = well fitted activation curve with a large enough effect in the signal ratio in the repeat runs, not every such curve was filed as active; the % refers to the signal ratio). An outline of the steps:
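Compounds dissolved in DMSO were added to PPARg UAS-bla HEK293H cells for 17 h at 37C, and reporter expression was quantified by fluorescence intensity after 1 h with LiveBLAzer B/G FRET substrate.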

The target is the same in assay [5]. The assay can be described thus: qHTS assay to identify small molecule antagonists of the peroxisome proliferator-activated receptor gamma (PPARg) signaling pathway (AID 743191; calls by dose curve; note: series mostly up to about 63 µM; nearly all actives have a fitted effect of over 30% in size). An outline of the steps:
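GeneBLAzer PPARg UAS-bla HEK293H cells, 5 h post-plating, exposed to compounds 17 h at 37C. LiveBLAzer B/G FRET substrate added for 1 h at room temperature; beta-lactamase reporter read by fluorescence intensity.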

The nature of assay [6]: qHTS assay to identify small molecule antagonists of the peroxisome proliferator-activated receptor gamma (PPARg) signaling pathway - cell viability counter screen (AID 743194). Note: nearly all actives have a fitted effect of over 55% in size. As to conditions: Potency: co-treated with 50 nM rosiglitazone. An outline of the steps: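 Cytotoxicity counter screen in PPARg-bla HEK293H cells, same wells as reporter assay. Compounds plus 50 nM rosiglitazone (final) for 17 h at 37 C, then viability read by CellTiter-Glo luminescence.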

Assay [7] can be described thus: qHTS assay for small molecule agonists of the antioxidant response element (ARE) signaling pathway (AID 743202; active = well fitted activation curve with a large enough effect in the signal ratio in the repeat runs, not every such curve was filed as active; the % refers to the signal ratio; note: potency is the fitted concentration of half-maximal effect). An outline of the steps: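 Agonist mode reporter screen: HepG2 cells with ARE-controlled beta-lactamase are incubated with test compounds for 16 h at 37 C, and beta-lactamase activity is measured as fluorescence of cleaved B/G FRET substrate.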
Assay [8] can be described thus: qHTS assay for small molecule agonists of the antioxidant response element (ARE) signaling pathway - cell viability counter screen (AID 743203; calls by dose curve; note: nearly all actives have a fitted effect of over 55% in size). An outline of the steps: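 Following 16 hrs of compound treatment at 37C, HepG2 cells with an ARE-controlled beta-lactamase gene were lysed with CellTiter-Glo. Luminescence was read after 30 min at room temperature.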
A short description of assay [9]: qHTS assay for small molecule activators of the heat shock response signaling pathway - cell viability counter screen (AID 743209). Note: nearly all actives have a fitted effect of over 50% in size. An outline of the steps:
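Readout: CellTiter-Glo luminescence, 30 min at room temperature. System: HSE-bla HeLa cells, 1500/well, plated overnight. Treatment: compounds in DMSO, 5 h at 37 C.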

Assay [10] in a line: qHTS assay for small molecule activators of the heat shock response signaling pathway (AID 743210; active = well fitted activation curve with a large enough effect in the signal ratio in the repeat runs, with a control signal flat, not every such curve was filed as active; the % refers to the signal ratio;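 note: HeLa cells with beta-lactamase reporter driven by heat shock elements; series mostly up to about 63 µM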). An outline of the steps:
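Quantitative high-throughput format using an engineered HeLa line in which heat shock response elements drive beta-lactamase; after 5 h with compound, cells received a B/G FRET substrate and fluorescence was read.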

Assay [11] in a line: qHTS assay to identify small molecule agonists of the peroxisome proliferator-activated receptor delta (PPARd) signaling pathway - cell viability counter screen (AID 743211). Note: nearly all actives have a fitted effect of over 55% in size. An outline of the steps: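 Read-out: CellTiter-Glo luminescence, 30 min RT, measured in the same wells as the beta-lactamase reporter. Cells: GeneBLAzer PPAR delta UAS-bla HEK293H, 3000 cells/well, compound exposure 17 h at 37C.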

The target of assay [12] is Peroxisome proliferator-activated receptor delta (Homo sapiens) (UniProt Q03181). As to the kind of experiment: qHTS assay to identify small molecule agonists of the peroxisome proliferator-activated receptor delta (PPARd) signaling pathway (AID 743212; calls by dose curve). An outline of the steps:
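Quantitative high-throughput agonist screen in a HEK293H beta-lactamase reporter line under UAS control. Compounds in DMSO, at 37 C. Fluorescence read after 2 h with FRET substrate at room temperature.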

The nature of assay [13]: qHTS assay to identify small molecule antagonists of the peroxisome proliferator-activated receptor delta (PPARd) signaling pathway - cell viability counter screen (AID 743213). Note: nearly all actives have a fitted effect of over 50% in size. An outline of the steps: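 PPARd-bla HEK293H cells (3000/well) got compound plus 300 nM L165041 agonist for 17 h at 37 C. Viability in the same wells came from CellTiter-Glo luminescence after 30 min at room temperature.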

Assay [14] is described as follows: qHTS assay to identify small molecule agonists of the farnesoid-X-receptor (FXR) signaling pathway - cell viability counter screen (AID 743218). Note: nearly all actives have a fitted effect of over 45% in size. An outline of the steps: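 Parallel cytotoxicity test: compound-treated (16 h, 37 C) HEK 293T FXR-bla reporter cells were lysed with CellTiter-Glo and luminescence recorded.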
Assay [15] in a line: qHTS assay to identify small molecule antagonists of the farnesoid-X-receptor (FXR) signaling pathway - cell viability counter screen (AID 743221; active = well fitted cell-killing curve with a large enough effect in the repeat runs, not every such curve was filed as active; note: nearly all actives have a fitted effect of over 50% in size). An outline of the steps: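 HEK 293T FXR-bla cells, 5 h pre-incubation; compound + CDCA 50 uM final, 16 h, 37 C; beta-lactamase FRET read first, then CellTiter-Glo luminescence, 30 min RT.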
The target of assay [16] is Vitamin D3 receptor (Homo sapiens) (UniProt P11473). As to the kind of experiment: qHTS assay to identify small molecule agonists of the vitamin D receptor (VDR) signaling pathway (AID 743222; calls by dose curve). An outline of the steps:
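In VDR-bla cells, compound-induced beta-lactamase expression is quantified by FRET substrate fluorescence. Treatment lasts 16 h at 37C; substrate develops 2 h at room temperature.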

Assay [17] deals with Peroxisome proliferator-activated receptor delta (Homo sapiens) (UniProt Q03181). As to the kind of experiment: qHTS assay to identify small molecule antagonists of the peroxisome proliferator-activated receptor delta (PPARd) signaling pathway (AID 743215; active = well fitted inhibition curve with a large enough effect in the signal ratio in the repeat runs, not every such curve was filed as active; the % refers to the signal ratio;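 note: cells stimulated with agonist L165041 at 300 nM final during compound exposure; series mostly up to about 62 µM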). An outline of the steps: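 HEK293H UAS-bla, PPARd; agonist L165041 300 nM final with cpd in DMSO; 37 C 17 h; FRET substrate, RT 2 h; fluorescence intensity.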

Assay [18] addresses Vitamin D3 receptor (Homo sapiens) (UniProt P11473). As to the kind of experiment: qHTS assay to identify small molecule antagonists of the vitamin D receptor (VDR) signaling pathway (AID 743223; active = well fitted inhibition curve with a large enough effect in the signal ratio in the repeat runs, not every such curve was filed as active; the % refers to the signal ratio). An outline of the steps:
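Beta-lactamase reporter read-out: FRET substrate fluorescence after 2 h at room temperature, following 16 h exposure of VDR-bla cells to test compound plus 3 nM (final) 1alpha,25-dihydroxyvitamin D3 agonist at 37C.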

The target in assay [19] is Bile acid receptor (Homo sapiens) (UniProt Q96RI1). The assay can be described thus: qHTS assay to identify small molecule antagonists of the farnesoid-X-receptor (FXR) signaling pathway (AID 743217; active = well fitted inhibition curve with a large enough effect in the signal ratio in the repeat runs, not every such curve was filed as active; the % refers to the signal ratio). An outline of the steps:
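GeneBLAzer FXR-UAS-bla HEK 293T, CDCA-stimulated (50 uM final). Compound treatment 16 h, 37 °C. Detection: beta-lactamase cleavage of B/G FRET substrate, fluorescence.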

For assay [20] the target is unchanged. As to the kind of experiment: qHTS assay to identify small molecule agonists of the farnesoid-X-receptor (FXR) signaling pathway (AID 743220; active = well fitted activation curve with a large enough effect in the signal ratio in the repeat runs, not every such curve was filed as active; the % refers to the signal ratio). An outline of the steps: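 Beta-lactamase reporter under UAS control in GeneBLAzer FXR HEK 293T cells (5000/well) measured with LiveBLAzer FRET substrate after 2 h at room temperature. Compound exposure lasted 16 h at 37C.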

Chain of Bile acid receptor (Homo sapiens) (Q96RI1 whole entry, looked up): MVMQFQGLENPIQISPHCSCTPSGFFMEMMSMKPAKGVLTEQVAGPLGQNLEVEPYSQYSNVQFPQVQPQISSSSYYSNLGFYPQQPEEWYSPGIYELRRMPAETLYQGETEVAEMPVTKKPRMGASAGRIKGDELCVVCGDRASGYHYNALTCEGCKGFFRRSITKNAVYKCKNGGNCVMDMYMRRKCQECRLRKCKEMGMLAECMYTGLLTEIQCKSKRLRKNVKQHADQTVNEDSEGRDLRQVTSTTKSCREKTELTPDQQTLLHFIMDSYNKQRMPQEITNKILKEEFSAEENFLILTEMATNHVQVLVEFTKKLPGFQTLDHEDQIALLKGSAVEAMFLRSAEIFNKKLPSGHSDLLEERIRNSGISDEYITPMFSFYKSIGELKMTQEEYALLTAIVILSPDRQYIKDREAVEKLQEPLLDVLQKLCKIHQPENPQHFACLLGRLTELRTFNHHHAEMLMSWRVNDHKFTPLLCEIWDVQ
Chain of Vitamin D3 receptor (Homo sapiens) (P11473 whole entry, looked up): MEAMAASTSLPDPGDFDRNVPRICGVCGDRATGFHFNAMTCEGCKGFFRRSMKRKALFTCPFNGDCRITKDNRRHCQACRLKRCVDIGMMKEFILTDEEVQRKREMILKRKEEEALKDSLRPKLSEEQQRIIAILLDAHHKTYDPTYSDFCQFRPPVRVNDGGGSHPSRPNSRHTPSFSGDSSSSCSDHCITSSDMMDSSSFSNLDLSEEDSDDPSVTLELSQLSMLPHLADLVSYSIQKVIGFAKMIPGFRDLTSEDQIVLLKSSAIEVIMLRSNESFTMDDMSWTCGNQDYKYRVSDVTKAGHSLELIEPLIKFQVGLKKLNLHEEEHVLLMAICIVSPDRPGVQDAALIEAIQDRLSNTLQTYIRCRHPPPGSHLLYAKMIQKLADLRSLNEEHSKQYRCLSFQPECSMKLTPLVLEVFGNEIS
Chain of Peroxisome proliferator-activated receptor delta (Homo sapiens) (Q03181 whole entry, looked up): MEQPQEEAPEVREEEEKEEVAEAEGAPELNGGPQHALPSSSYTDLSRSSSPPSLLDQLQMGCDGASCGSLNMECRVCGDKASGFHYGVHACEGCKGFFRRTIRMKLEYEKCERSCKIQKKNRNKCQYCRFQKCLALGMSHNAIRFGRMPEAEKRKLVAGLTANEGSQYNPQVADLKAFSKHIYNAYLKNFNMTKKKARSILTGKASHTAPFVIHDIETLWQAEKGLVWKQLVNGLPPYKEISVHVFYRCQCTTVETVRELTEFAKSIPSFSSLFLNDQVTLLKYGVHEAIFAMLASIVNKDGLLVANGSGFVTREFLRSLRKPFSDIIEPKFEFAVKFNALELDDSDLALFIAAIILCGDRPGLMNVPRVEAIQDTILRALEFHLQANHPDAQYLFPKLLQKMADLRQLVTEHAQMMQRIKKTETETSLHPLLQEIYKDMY
Chain of Peroxisome proliferator-activated receptor gamma (Homo sapiens) (P37231 whole entry, looked up): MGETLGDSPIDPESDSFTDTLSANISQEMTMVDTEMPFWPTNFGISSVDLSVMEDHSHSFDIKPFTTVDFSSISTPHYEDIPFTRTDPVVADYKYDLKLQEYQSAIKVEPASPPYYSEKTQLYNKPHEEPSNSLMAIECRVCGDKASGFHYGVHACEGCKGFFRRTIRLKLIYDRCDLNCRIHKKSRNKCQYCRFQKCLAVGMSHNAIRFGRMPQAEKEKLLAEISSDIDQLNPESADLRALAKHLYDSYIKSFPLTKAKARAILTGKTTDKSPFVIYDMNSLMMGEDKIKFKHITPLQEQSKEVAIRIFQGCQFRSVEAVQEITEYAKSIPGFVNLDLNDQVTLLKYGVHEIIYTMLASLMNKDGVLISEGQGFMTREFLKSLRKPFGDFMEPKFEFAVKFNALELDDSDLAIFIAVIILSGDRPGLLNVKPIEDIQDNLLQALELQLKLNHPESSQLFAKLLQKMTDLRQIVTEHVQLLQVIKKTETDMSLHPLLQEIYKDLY
Chain of Aryl hydrocarbon receptor (Homo sapiens) (P35869 whole entry, looked up): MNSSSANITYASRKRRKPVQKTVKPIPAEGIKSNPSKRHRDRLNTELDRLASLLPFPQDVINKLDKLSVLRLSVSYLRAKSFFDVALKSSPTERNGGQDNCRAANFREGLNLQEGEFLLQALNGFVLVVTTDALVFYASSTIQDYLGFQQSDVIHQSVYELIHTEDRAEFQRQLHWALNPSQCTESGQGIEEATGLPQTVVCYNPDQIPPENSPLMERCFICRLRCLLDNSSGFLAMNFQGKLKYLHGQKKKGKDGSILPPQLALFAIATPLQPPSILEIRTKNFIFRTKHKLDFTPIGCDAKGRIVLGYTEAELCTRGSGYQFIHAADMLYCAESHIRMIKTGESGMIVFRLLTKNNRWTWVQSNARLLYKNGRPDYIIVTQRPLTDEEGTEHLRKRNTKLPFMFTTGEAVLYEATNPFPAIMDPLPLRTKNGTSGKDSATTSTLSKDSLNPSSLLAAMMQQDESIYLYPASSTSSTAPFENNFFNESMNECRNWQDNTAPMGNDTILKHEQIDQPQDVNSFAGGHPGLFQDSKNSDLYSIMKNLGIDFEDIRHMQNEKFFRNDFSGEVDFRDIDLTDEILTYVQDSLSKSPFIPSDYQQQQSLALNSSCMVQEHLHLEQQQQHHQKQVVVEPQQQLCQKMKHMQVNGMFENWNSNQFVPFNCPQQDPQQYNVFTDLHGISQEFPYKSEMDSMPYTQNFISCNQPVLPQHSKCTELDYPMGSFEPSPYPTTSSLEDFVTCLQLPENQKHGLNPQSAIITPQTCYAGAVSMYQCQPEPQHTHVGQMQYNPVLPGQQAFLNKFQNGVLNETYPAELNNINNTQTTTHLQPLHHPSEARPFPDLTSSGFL

As for `ClC(Cl)Br`, the Potency entry in assay [1], in assay [2], in assay [5], in [6], in assay [7] and in [8] was “inactive” each time. Also, the Potency result in [9], in assay [11] and in [14] was “inactive” in each case. The compound was classed as inactive in assay [3], in assay [4], in assay [10], in assay [12], in assay [13] and in [15]. Besides, the result in assay [16] was inactive.

For the compound `O=C1CN=C(c2ccccc2)c2cc([N+](=O)[O-])ccc2N1`, the Potency entry in [1], in assay [2], in assay [5], in assay [6], in assay [8] and in assay [9] was “inactive” throughout. Also, the Potency entry in assay [11] and in assay [14] was “inactive” each time. The compound was called inactive in assay [3], in assay [4], in [10], in [12], in assay [13] and in [17]. The result in assay [15], in assay [16] and in [18] was inactive.

Turning to `CCCCc1ccc(O)cc1`, the Potency entry in assay [1], in assay [2], in assay [5], in [6], in assay [8] and in assay [9] was “inactive” in each case. In addition, the Potency entry in assay [11], in [19] and in assay [14] was “inactive” throughout. Further, the outcome in assay [3], in [4], in [10], in assay [12], in assay [13] and in assay [20] was inactive. The compound was called inactive in assay [15].

Take `CNC(=O)N(C)c1nc2ccccc2s1`: the Potency entry in [1], in [5], in assay [6], in [8], in assay [9] and in assay [11] was “inactive” in each case. Further, the Potency result in assay [19] and in assay [14] was “inactive” in each case. Further, in assay [2], the Potency is 27.3 µM (active). Besides, the outcome in assay [3], in assay [4], in [10], in assay [12], in [13] and in assay [15] was inactive. In addition, the call in assay [16] was inactive.

For the compound `C[C@@H]1CN(C2CCC(C#N)(c3ccc(F)cc3)CC2)CC[C@]1(C(=O)O)c1ccccc1` (stereo partly drawn), the Potency entry in [1], in [2], in [5], in [6], in [7] and in [8] was “inactive” throughout. The Potency result in assay [9], in assay [11] and in assay [19] was “inactive” each time. The call in assay [3], in assay [4], in assay [10], in assay [12], in assay [13] and in [17] was inactive. The compound was called inactive in [20], in [15], in assay [16] and in [18].

Consider `Cc1cc(C)nc(Nc2ccccc2)n1`, for which the Potency entry in [1], in [5], in [6], in assay [7], in [8] and in assay [9] was “inactive” each time. For the same compound, the Potency result in assay [11] and in assay [14] was “inactive” in each case. The Potency in assay [2] was 48.6 µM (active). For the same compound, the compound was classed as inactive in [3], in [4], in assay [17], in [15], in assay [16] and in assay [18].

`CC(COc1ccc(Oc2ccccc2)cc1)Oc1ccccn1` (stereo not drawn): the Potency result in assay [1], in [2], in assay [5], in assay [6], in [8] and in assay [9] was “inactive” each time. Besides, the Potency entry in assay [11] and in [19] was “inactive” in each case. Also, the outcome in assay [3], in [4], in assay [12], in assay [17], in assay [20] and in [15] was inactive. The outcome in assay [16] and in [18] was inactive. Further, the Potency in [7] is 48.5 µM (active).

As to `Oc1c(Cl)cccc1Cl`, the Potency result in [1], in assay [2], in [5], in [6], in assay [8] and in assay [9] was “inactive” in each case. Further, the Potency entry in [11] and in [14] was “inactive” throughout. The result in assay [3], in assay [4], in assay [10], in assay [12], in assay [13] and in [17] was inactive. Further, the result in [15], in [16] and in [18] was inactive.

(Values after PubChem BioAssay (Tox21).)
